{"source": "paper PMC7862700", "about": "“An all-to-all approach to the identification of sequence-specific readers for epigenetic DNA modifications on cytosine”", "experiment_in_all_cases": "DAPPL (digital affinity profiling via proximity ligation, sequencing); 10 mM Tris-HCl pH 7.5, 50 mM NaCl, 1 mM DTT, 4% glycerol, room temperature, 30 min; GST-TFs on glutathione beads, 16-mer random dsDNA library, 0.1% formaldehyde crosslink after washing; high values mean tight binding", "settings_in_all_cases": "protein: recombinant; tags: N-terminal GST; dsDNA, one strand shown", "key": {"FLI1": {"biological_target": "T1, FLI1 (Homo sapiens, UniProt Q01543 1-452)", "T1 sequence": "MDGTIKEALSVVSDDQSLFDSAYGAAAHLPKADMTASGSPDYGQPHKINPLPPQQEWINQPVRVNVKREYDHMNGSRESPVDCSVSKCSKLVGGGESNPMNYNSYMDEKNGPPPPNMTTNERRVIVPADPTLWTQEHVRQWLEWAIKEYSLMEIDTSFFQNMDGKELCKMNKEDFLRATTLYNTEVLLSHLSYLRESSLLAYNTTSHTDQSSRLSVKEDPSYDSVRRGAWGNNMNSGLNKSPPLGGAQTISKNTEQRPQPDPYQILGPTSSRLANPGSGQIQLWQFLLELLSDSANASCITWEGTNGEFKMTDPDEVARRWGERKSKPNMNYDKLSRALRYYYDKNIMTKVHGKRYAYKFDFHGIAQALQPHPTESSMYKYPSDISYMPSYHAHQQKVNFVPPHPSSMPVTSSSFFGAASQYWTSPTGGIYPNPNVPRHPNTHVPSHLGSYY", "procedure,_shortened": "(§1)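 Pools of DNA-barcoded human transcription factors, expressed in yeast as GST fusions on glutathione beads and combined with a tag-only sample, were incubated with 200 nmole of a 16-mer random double-stranded DNA library. Incubation took 30 min at room temperature in Tris/NaCl/DTT/glycerol buffer and was followed by washing, 0.1% formaldehyde crosslinking, proximity ligation (BsaI/T4 ligase, 1 h, 37 °C), PCR amplification and sequencing on an Illumina NextSeq500. Binding signal is the ratio of a hexamer's read frequency for a factor to its frequency for the tag-only sample.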"}, "ELK1": {"biological_target": "T2, ELK1 (Homo sapiens, UniProt P19419 1-428)", "T2 sequence": "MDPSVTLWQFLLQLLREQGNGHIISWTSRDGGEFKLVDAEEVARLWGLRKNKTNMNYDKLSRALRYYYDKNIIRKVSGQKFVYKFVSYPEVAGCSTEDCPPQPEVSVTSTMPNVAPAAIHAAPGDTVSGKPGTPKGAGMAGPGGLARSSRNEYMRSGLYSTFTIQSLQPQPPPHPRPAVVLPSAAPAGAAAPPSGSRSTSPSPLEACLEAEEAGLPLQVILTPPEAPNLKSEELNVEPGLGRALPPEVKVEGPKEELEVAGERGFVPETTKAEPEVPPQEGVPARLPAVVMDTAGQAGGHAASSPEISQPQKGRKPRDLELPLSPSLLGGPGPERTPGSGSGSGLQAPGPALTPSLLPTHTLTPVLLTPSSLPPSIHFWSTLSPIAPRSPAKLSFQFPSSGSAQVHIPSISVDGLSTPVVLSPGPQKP", "procedure,_shortened": "as §1"}, "GABPA": {"biological_target": "T3, GABPA (Homo sapiens, UniProt Q06546 1-454)", "T3 sequence": "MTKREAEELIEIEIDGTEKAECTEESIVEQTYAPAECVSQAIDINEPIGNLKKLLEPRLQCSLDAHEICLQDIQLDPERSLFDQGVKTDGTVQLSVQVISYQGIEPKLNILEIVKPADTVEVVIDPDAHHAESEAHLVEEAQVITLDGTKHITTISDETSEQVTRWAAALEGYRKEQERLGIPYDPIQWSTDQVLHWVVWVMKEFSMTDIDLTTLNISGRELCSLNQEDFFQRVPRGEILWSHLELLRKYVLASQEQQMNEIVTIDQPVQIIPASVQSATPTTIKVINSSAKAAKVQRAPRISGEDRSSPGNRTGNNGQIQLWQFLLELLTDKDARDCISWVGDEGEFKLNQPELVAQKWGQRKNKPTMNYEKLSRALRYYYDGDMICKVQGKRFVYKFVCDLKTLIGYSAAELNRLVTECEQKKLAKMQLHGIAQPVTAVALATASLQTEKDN", "procedure,_shortened": "as §1"}, "ERG": {"biological_target": "T4, ERG (Homo sapiens, UniProt P11308 1-479)", "T4 sequence": "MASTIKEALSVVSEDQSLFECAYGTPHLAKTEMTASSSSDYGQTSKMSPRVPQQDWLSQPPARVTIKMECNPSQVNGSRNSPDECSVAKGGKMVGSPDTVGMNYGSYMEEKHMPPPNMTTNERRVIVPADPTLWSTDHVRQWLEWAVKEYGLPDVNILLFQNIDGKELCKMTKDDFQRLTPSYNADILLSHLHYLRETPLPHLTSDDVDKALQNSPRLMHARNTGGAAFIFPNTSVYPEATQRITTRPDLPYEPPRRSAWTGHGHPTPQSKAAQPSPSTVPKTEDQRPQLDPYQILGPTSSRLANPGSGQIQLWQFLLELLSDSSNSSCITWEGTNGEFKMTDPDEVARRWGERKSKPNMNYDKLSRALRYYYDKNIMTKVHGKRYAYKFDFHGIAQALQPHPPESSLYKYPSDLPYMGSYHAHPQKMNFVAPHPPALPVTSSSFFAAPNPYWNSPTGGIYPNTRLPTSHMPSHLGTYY", "procedure,_shortened": "as §1"}, "ELF1": {"biological_target": "ELF1 (Homo sapiens, UniProt P32519 1-619)", "sequence (P32519 whole entry)": "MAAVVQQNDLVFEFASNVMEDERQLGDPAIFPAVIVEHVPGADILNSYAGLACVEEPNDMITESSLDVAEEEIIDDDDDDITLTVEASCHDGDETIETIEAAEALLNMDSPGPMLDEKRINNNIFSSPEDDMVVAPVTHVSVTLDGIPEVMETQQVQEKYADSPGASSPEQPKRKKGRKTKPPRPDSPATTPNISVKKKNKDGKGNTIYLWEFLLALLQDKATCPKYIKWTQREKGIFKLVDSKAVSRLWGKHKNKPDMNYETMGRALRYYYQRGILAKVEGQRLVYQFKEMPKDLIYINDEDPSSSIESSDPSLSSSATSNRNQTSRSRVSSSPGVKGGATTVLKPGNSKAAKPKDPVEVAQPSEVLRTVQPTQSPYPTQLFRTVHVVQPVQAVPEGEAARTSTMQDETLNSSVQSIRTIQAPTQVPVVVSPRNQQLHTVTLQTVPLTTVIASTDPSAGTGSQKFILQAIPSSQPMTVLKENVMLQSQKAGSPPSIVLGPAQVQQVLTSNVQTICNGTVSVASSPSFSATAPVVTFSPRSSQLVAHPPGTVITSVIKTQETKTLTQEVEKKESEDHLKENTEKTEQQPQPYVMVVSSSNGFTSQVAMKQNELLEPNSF", "procedure,_shortened": "as §1"}, "EHF": {"biological_target": "T5, EHF (Homo sapiens, UniProt Q9NZC4 1-300)", "T5 sequence": "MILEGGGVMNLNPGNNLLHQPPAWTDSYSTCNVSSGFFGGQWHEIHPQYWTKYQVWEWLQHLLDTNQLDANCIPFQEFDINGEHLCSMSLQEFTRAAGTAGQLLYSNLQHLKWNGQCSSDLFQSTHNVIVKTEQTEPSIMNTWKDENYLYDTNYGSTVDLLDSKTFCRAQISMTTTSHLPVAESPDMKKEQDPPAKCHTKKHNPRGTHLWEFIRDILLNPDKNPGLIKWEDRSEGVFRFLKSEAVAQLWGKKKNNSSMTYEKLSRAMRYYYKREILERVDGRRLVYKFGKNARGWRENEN", "procedure,_shortened": "as §1"}, "SPI1": {"biological_target": "SPI1 (Homo sapiens, UniProt P17947 1-270)", "procedure,_shortened": "as §1"}, "SPIB": {"biological_target": "SPIB (Homo sapiens, UniProt Q01892 1-262)", "sequence (Q01892 whole entry)": "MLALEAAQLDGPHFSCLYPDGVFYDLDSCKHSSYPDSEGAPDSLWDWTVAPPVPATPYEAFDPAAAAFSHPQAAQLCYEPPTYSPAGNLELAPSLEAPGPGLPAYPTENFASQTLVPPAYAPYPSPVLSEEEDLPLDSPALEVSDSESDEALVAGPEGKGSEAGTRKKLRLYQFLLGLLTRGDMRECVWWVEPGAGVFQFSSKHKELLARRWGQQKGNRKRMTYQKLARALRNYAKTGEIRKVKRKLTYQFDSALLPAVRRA", "procedure,_shortened": "as §1"}, "ELK3": {"biological_target": "T6, ELK3 (Homo sapiens, UniProt P41970 1-407)", "T6 sequence": "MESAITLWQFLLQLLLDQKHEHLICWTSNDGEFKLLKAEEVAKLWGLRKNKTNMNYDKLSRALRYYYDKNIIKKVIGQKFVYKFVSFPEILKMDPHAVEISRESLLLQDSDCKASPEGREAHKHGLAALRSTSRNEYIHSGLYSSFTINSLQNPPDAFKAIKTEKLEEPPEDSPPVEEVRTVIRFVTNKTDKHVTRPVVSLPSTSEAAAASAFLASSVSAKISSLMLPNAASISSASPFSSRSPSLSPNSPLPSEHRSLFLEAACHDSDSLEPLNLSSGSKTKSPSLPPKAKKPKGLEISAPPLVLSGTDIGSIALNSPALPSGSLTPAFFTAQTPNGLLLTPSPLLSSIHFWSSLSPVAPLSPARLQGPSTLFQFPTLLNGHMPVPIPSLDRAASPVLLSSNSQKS", "procedure,_shortened": "as §1"}}, "data": [{"sequence": "AATTGC", "values": [{"measurement": "binding signal", "setting": "FLI1", "result": "1.44 fold enrichment (6-mer frequency, TF over GST control)"}, {"measurement": "binding signal", "setting": "ELK1", "result": "1.42 fold enrichment (6-mer frequency, TF over GST control)"}, {"measurement": "binding signal", "setting": "GABPA", "result": "1.44 fold enrichment (6-mer frequency, TF over GST control)"}, {"measurement": "binding signal", "setting": "ERG", "result": "1.3 fold enrichment (6-mer frequency, TF over GST control)"}, {"measurement": "binding signal", "setting": "ELF1", "result": "1.34 fold enrichment (6-mer frequency, TF over GST control)"}, {"measurement": "binding signal", "setting": "EHF", "result": "1.38 fold enrichment (6-mer frequency, TF over GST control)"}, {"measurement": "binding signal", "setting": "SPI1", "result": "1.43 fold enrichment (6-mer frequency, TF over GST control)"}, {"measurement": "binding signal", "setting": "SPIB", "result": "1.29 fold enrichment (6-mer frequency, TF over GST control)"}, {"measurement": "binding signal", "setting": "ELK3", "result": "1.46 fold enrichment (6-mer frequency, TF over GST control)"}]}]}
